# Only a selection was taken, and hits are over-represented in it overall.
# KDM5B inhibitor = KDM5B demethylase inhibition; Q9UGL1; KDM5B demethylase, FDH-coupled NADH fluorescence (FDH is formaldehyde dehydrogenase); Potency, µM (doses to about 57.7 µM), usual class: inhibitors; 220,000 compounds, 2.6% hits; AID 1347165; active = well fitted inhibition curve with a large enough effect; also: 0% is about no effect; nearly all actives have a fitted effect of over 70% in size
#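 KDM5BΔAP (200 nM final) in 50 mM HEPES pH 7.5, 0.01% Tween-20 was preincubated 10 min at RT with compound over a concentration range. Substrate mix (H3K4me3 12.5 µM, α-KG 25 µM, Fe²⁺, ascorbate, NAD⁺, FDH) was added, and NADH fluorescence change over 30 min gave dose-response curves.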
# Active calls of the source: *; i = inactive. Potency is read from the fitted curve at half-maximal effect.
SMILES,KDM5B inhibitor
O=C(O)C(c1c[nH]c2ccccc12)N1CCc2ccccc2C1 (stereo not drawn),i
Cc1ncc(-c2ccc(C)c(S(=O)(=O)Nc3ccc(Cl)cc3)c2)o1,i
CC(=O)Nc1cccc(C(=O)OCC(=O)N2CCOCC2)c1,i
CC(C)OCCCNC(=O)c1ccc(Cn2ccn3nc4c(c3c2=O)CCCC4)cc1,i
Cn1c(Sc2ncc(C(F)(F)F)cc2Cl)nnc1-c1ccccc1,i
c1cc(-c2cc(-c3ccncc3)c3cncn3c2)c2[nH]ncc2c1,i
CCC1=C(C(=O)OC)C(c2ccccc2C)N2C(CC(=O)NCC3CC3)=CSC2=N1 (stereo not drawn),31.6µM*
Clc1ccc(-c2nnc3n2CCN(CC2CC2)C3)cc1,i
Cc1cn2nc(C(=O)NCc3ccc(C(C)C)cc3)cc2c(N2CCCC2)n1,35.5µM*
O=C(c1cc(F)cc(F)c1)N1CCC(CN2CCOCC2)CC1,i
COc1ccc(-c2cc(CNC(=O)c3cn(CCN)nn3)no2)cc1,i
COc1ccc(C2Cn3nnc(-c4noc(-c5cccc(Cl)c5)n4)c3CO2)cc1 (stereo not drawn),i
N#Cc1ccc(NC2CC(c3cc(N4CCC(O)C4)ncn3)C2)nc1 (stereo not drawn),31.6µM*
CCCc1noc(-c2cccn3c(CNC(=O)C4CCCC4)nnc23)n1,28.2µM*
CCOc1ccc(C(=O)OCc2ccccc2C#N)cc1OC,i
OB1Oc2ccccc2-c2ccccc21,i
COc1ccc(C(=O)N2CCCC(c3noc(COc4ccccc4F)n3)C2)cc1OC (stereo not drawn),i
C[C@@H](NC(=O)C1CC1)c1c(-c2ccc(Cl)cc2)noc1C(=O)O,i
O=C(c1ccccc1Br)N(Cc1ccc2cc[nH]c2c1)C1CC1,i
CC(C)c1noc(C2CCCN2S(=O)(=O)N2CCCCCC2)n1 (stereo not drawn),i
CC(C)C[C@@H]1N[C@H](C(=O)N2CCOCC2)Cc2cn(CC3CC3)c3cccc1c23,35.5µM*
CCC(Sc1nc2ncccc2[nH]1)C(=O)Nc1cccc(OC)c1 (stereo not drawn),i
OC12CC3CC(C1)CC(NCc1ccc(-c4ccccc4)cc1)(C3)C2,i
COc1ccc(CNC(=O)c2cc(-c3ccc(Cl)cc3)n[nH]2)cc1,i
CCCNC(=O)c1cc(C)nc2ccccc12,i
SMILES,KDM5B inhibitor
O=C(NCC1Cn2cccc2C(=O)N1Cc1ccccc1)c1ccccn1 (stereo not drawn),i
N#Cc1ccc(N2CCC(C(=O)Nc3ncc(Cc4ccccc4)s3)CC2)nc1,i
COc1ccc(C(=O)N2CCc3nc(-c4ccccc4)nc(-c4ccc(OC)cc4)c3C2)cc1,i
Cc1cccc(CC(=O)NC(Cc2ccccc2)C(=O)NCc2cc(=O)n(C)c(=O)n2C)c1 (stereo not drawn),i
CN1CC(=O)N(C2CCCNCC2)Cc2c1ncnc2N1CCC(C#N)CC1 (stereo not drawn),i
COc1ccc(-c2ccc3nnc(CNC(=O)c4cccc(NC(C)=O)c4)n3n2)cc1,28.2µM*
CCOC(=O)CSc1nnc2n(CC)c(=O)c3c(n12)-c1ccccc1CC31CCCCC1,i
Cc1nc(N2CCN(c3ccccc3F)CC2)[nH]c(=O)c1CCC(C)C,i
Cc1ccc(F)c(C(=O)N[C@H](C2CCNCC2)C2CC(O)C2)c1Cl (stereo partly drawn),i
N#Cc1ccc(CN2CC[C@H](c3nnc(-c4ccccc4F)o3)C2)cc1,i
COc1cc(OC)c(C2C3=C(CC(C)(C)CC3=O)Nc3n[nH]c(-c4ccccc4)c32)cc1OC (stereo not drawn),i
CC1CCCN(C(C)C(=O)N(C)CC(=O)Nc2ccccc2C(F)(F)F)C1 (stereo not drawn),i
CCOc1ccccc1NC(=O)c1cc2c(s1)-c1ccccc1S(=O)(=O)C2,i
O=C(NCCN1CCCCC1)c1cccnc1N1CC2CC(C1)[C@H]1CCCC(=O)N1C2 (stereo partly drawn),28.2µM*
CCCc1noc(-c2cn(C3CCN(C(=O)Cc4cccc(F)c4)CC3)nn2)n1,i
Cc1cc(=O)n(CC(=O)Nc2ccccc2)c(N2CCc3ccccc3C2)n1,i
O=C(CCc1nc2ccc(Cl)cc2[nH]1)N1CCc2c(nc3cc(-c4ccccc4)[nH]n3c2=O)C1,31.6µM*
CCOC(=O)N1CCN(c2nccc(-c3ccccn3)n2)CC1,i
O=C1/C(=C/c2cccc(O)c2)C(c2ccccc2)Oc2ccccc21 (stereo not drawn),i
COc1ccc(N2CC(C(=O)NCCOc3ccccc3)NC2=O)cc1 (stereo not drawn),i
COc1cc(-c2nc(-c3c(C)noc3C)cc3c2cc(C)n3CCN(C)C)ccn1,31.6µM*
O=C(CSc1ccccc1C(=O)O)Nc1ccc2c(c1)OCCCO2,i
COC(=O)C1=C(C)N(C)C(=S)NC1c1ccc(C(C)C)cc1 (stereo not drawn),i
COc1ccc(CC(=O)N[C@@H]2CN(C)C[C@H]2CN(C)C)cc1,i
COc1ccc(C)cc1NC(=O)N1CCN(C)C2(CCC(=O)N(C)CC2)C1 (stereo not drawn),i
Cc1nc2scc(CC(=O)N3CCCC3)n2c(=O)c1-c1cc(C)n(-c2ccc(C(C)C)cc2)n1,25.1µM*

# Screening data from PubChem BioAssay.
